Assay results taken from PMC4336329 (PLoS ONE, 2015).
About 14,000 (4.5%) of roughly 310,000 compounds showed an effect of 50% or more. The effect is printed as a negative number. For the sample, strong results were picked, then their nearest neighbours and some compounds at random.

These compounds were tested against human ether-à-go-go-related gene (hERG) potassium channel (human, UniProt Q12809) (assay: primary screen, population patch clamp on CHO cells stably expressing hERG; higher = less effect of the substance).
Procedure: Briefly, Chinese hamster ovary (CHO) cells stably expressing the hERG channel were dislodged from tissue culture flasks and dispensed into PPC plates. […] During the recording, background leak currents were estimated by a 100 ms step to -80 mV from an initial holding potential of -70 mV and subtracted from the subsequent current measurement. The campaign was conducted in two phases using slight differences in recording protocol. In the first phase, the initial voltage pulse used a 100 ms step to -30 mV from a holding potential of -70 mV, a 2 s conditioning step to +25 mV, and a 2 s test step to -30 mV. During the second phase of the screen, the potential during the conditioning step was raised to +45 mV. In both phases of the campaign, a secondary voltage pulse was applied using the same parameters as the second phase initial pulse. The initial and secondary pulses were applied in the absence of compound, and upon application of 1 μM and 10 μM test concentrations. […]
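Also: peak tail current of the secondary pulse compared with the same well before compound.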

Chain of human ether-à-go-go-related gene (hERG) potassium channel (Q12809 whole entry, looked up): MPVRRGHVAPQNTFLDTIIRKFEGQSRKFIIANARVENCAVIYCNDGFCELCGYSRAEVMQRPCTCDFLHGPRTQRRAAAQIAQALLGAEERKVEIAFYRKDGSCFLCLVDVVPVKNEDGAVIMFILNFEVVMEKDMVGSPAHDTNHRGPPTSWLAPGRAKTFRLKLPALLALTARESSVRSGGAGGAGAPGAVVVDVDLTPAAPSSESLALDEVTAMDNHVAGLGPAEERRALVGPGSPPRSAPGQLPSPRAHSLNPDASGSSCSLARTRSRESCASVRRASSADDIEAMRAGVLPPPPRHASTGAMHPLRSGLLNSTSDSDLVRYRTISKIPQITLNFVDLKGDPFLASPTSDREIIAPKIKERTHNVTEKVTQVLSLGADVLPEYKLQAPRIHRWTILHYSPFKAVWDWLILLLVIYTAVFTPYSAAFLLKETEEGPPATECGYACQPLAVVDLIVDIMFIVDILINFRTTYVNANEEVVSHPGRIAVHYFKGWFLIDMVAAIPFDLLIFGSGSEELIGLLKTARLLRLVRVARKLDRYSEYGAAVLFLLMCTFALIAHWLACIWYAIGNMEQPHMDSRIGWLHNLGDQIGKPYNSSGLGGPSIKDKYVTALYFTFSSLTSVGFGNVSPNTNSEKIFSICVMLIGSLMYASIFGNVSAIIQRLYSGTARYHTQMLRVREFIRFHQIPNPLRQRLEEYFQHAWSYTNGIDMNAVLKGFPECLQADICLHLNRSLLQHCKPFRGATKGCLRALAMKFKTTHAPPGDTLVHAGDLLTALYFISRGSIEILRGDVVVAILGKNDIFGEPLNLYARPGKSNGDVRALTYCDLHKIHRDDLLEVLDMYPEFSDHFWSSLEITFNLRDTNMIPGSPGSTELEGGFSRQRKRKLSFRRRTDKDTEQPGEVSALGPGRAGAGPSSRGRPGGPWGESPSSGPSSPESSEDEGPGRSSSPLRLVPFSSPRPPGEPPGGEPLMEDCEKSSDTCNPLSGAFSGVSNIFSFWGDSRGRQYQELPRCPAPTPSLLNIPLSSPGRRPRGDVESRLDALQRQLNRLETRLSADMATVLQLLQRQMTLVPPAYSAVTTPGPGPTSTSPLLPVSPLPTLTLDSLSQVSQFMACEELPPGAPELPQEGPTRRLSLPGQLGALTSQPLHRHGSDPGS

| SMILES | hERG current change (%, negative = inhibition) at 10uM [%] |
| --- | --- |
| CN1C(=O)C(CC(=O)Nc2ccc(F)cc2)N(CCCc2ccccc2)C1=S (stereo not shown) | 0.0595 |
| Cl.O=C(NN1CCN(Cc2ccccc2Cl)CC1)c1ccc(Br)cc1 | 18.3 |
| O=C(NCCCn1ccnc1)c1cc(-c2ccncc2)nc2ccccc12 | -56.3 |
| O=C(CN1CCN(Cc2ccccc2F)C1=O)NCCc1ccc(Cl)cc1 | -52.8 |
| CC1CCCN(C(=O)CCc2nnc(-c3ccc4c(c3)OCO4)o2)C1 (stereo not shown) | -4.43 |
| [Cl-].c1ccc(Cc2cc[n+](Cc3ccccc3)cc2)cc1 | 4.13 |
| Cc1c(C(=O)Nc2c(F)cccc2F)sc2ncn(CC(=O)N3CCCCC3)c(=O)c12 | 3.98 |
| c1coc(CNCCCN2CCOCC2)c1 | -0.128 |
| O=[N+]([O-])c1ccc(NCc2ccccn2)nc1 | -5.06 |
| Nc1nnc(SCc2nnc(-c3ccccc3)o2)s1 | -1.84 |
| O=C(O)CCCCCn1c(SCC(=O)N2CCCC2)nc2ccsc2c1=O | 16.9 |
| c1ccc(OCCCCN2CCOCC2)cc1 | -14.5 |
| COc1cccc(/C=N/NC(=O)CC(=O)NCCc2ccccc2)c1OC | 6.02 |
| Cc1cccc(NC(=O)CSc2nc3nc(C)cc(C)c3c(=O)[nH]2)c1 | 4.65 |
| Cc1cc(C)cc(C(=O)N2CCN(Cc3ccc4c(c3)OCO4)CC2)c1 | -20.1 |
| O=C(COC(=O)C1=NN(c2ccccc2)C(=O)CC1)Nc1ccc([N+](=O)[O-])cc1C(F)(F)F | 5.08 |
| COc1ccc(CN2CC(C(=O)NCCCOC(C)C)CC2=O)cc1 (stereo not shown) | 0.406 |
| COc1ccccc1-c1nnc(SC)n1C | 36.9 |
| Nc1c(N2CCN(c3ccccc3)CC2)c2ccccc2oc1=O | -50.1 |
| COc1cc(/C=N/NC(=O)NC23CC4CC(CC(C4)C2)C3)ccc1OCC(N)=O | -57 |
| Cc1ccc(NC(=O)CCn2cnc3cc(C)c(C)cc32)cc1 | -8.26 |
| CCOc1cccc(CN2CCCC(CNC(=O)c3cccc(OC)c3OC)C2)c1 (stereo not shown) | -9.11 |

| SMILES | hERG current change (%, negative = inhibition) at 10uM [%] |
| --- | --- |
| CC(CCc1ccccc1)NC(=O)CN1CCN(c2ccccc2)CC1 (stereo not shown) | -55.8 |
| Cc1ccc(S(=O)(=O)N2CCC(CN3C(=O)c4cccc5cccc(c45)C3=O)CC2)cc1 | 11.3 |
| CCOc1ccc(-c2cc(C(=O)NCCCn3ccnc3)c3ccccc3n2)cc1 | -16 |
| O=C(C1COc2ccccc2O1)N1CCOCC1 (stereo not shown) | 10.5 |
| CC(C)N(C(=O)CSc1nc2ccccc2n1Cc1ccc(F)cc1)C(C)C | -27.3 |
| O=C(COC(=O)c1ccc(Br)o1)Nc1ccc(Br)cc1 | 19 |
| O=C(Nc1cccnc1)c1ccc(Cl)c(S(=O)(=O)N2CCCCC2)c1 | -15.6 |
| O=C(NCCCN1CCOCC1)c1csc2c1CCCC2 | -7.57 |
| COc1ccc2c(c1)CCc1c(C(=O)Nc3cc(C)n(Cc4ccc(Cl)cc4)n3)noc1-2 | -30.5 |
| COC(=O)C1=CO[C@@H](O[C@@H]2O[C@H](CO)[C@@H](O)[C@H](O)[C@H]2O)[C@H]2[C@@H]1C(=O)C[C@@H]2C | 23.3 |
| CCCOc1ccc(-c2nc(N3CCN(CC)CC3)c3ccccc3n2)cc1 | -17.3 |
| CCC(Sc1nc(N)c(NC(=O)c2ccc(Br)o2)c(=O)[nH]1)C(=O)O (stereo not shown) | 15.4 |
| O=C(CSc1ccc(-c2ccc(F)cc2)nn1)N1CCOCC1 | -17.4 |
| CN(CCCCOc1ccc(F)cc1)Cc1ccccc1.O=C(O)C(=O)O | -54.7 |
| Cc1nc2ccccc2nc1OCC(=O)Nc1ccccc1 | 14.8 |
| COc1ccccc1CNS(=O)(=O)c1ccc(Cl)s1 | -6.4 |
| CNCCCOc1ccc(C)cc1Br.O=C(O)C(=O)O | -10.9 |
| CS(=O)(=O)c1nc(S(=O)(=O)c2ccc(Cl)cc2)c(NCCN2CCOCC2)s1 | -31.6 |
| COc1cccc2c1[C@@H]1CN(CCCCn3c(=O)[nH]c4c(sc5ncc(-c6ccccc6)nc54)c3=O)C[C@@H]1CO2.Cl | -67.6 |
| CC1N=C2c3ccccc3N=C(SCc3cc(=O)n4cc(Cl)ccc4n3)N2C1=O (stereo not shown) | -63.6 |
| CCOC(=O)c1ccc(S(=O)(=O)NNC(=O)COc2ccccc2C)cc1 | 27.5 |
